Records with an inconclusive call do not appear. Active and inactive are the calls of the source. Calls follow the shape of the dose curve; as a rule, active = well fitted inhibition curve with a large enough effect; inconclusive = small, poorly fitted or top-dose-only effect, or effect the other way; inactive = flat fitted curve, though single readings scatter.
Experiment: qHTS for Inhibitors of Plasmodium falciparum (GB4) proliferation (AID 504315); also: nearly all actives have a fitted effect of over 50% in size
Settings: P. falciparum GB4 in erythrocytes, SYBR Green DNA, 72 h; series mostly up to 6.7 µM
How it was run: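 Erythrocytes infected with P. falciparum line (0.3% parasitemia, 2.5% hematocrit final) incubated with compounds 72 h at 37 °C, 5% CO2; SYBR Green lysis buffer added, fluorescence read next day. Normalized to 0.29 uM artemisinin and DMSO.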

Potency, inactive:
COc1ccc2c(c1)c(CC(=O)NCc1ccc3c(c1)OCO3)c(C)n2C(=O)c1ccc(Cl)cc1, COc1cccc(-c2coc3ccc(Br)cc3c2=O)c1, COc1ccc([C@]23Cc4c(ccc5ccccc45)[C@H](O2)C2=C(CCCC2=O)O3)cc1, COc1cccc([C@@H](NC(=O)C(F)(F)F)[C@@H]2CCCC=C2c2ccccc2)c1, COC(=O)CCC(=O)OC1(C)C(=O)C=C2C=C(C3CC3)N(Cc3ccc(OC)cc3)C=C2C1=O (stereo not given), COC(=O)C1=C(C(=O)OC)[C@@H]2N(C)c3ccccc3[C@@]23CCC(=O)N(Cc2ccc4c(c2)OCO4)C3=N1, COc1ccc([C@]23Cc4cc(OC)c(OC)cc4[C@H](O2)c2c(cc(C)oc2=O)O3)cc1, O=c1oc2ccccc2c2c1[C@H]1O[C@](c3ccsc3)(Cc3ccccc31)O2, CC(CCC(=O)OC[C@H]1O[C@H](C#Cc2ccccc2)C=C[C@H]1Oc1ccc(C)cc1)=NO[C@H](C)c1cn([C@@H]2COC[C@@H]2O)nn1, O=C1Nc2cccc(Br)c2[C@@]12O[C@H](COc1ccccc1)CC1=CCC[C@H]12, CC(=O)C1=C(C)N(Cc2ccccc2)C(=O)NC1CCc1ccccc1 (stereo not given), CC1=CC[C@@H](COc2ccccc2)O[C@@]2(C1)C(=O)N(CC1CC1)c1ccccc12, C#CCOCC#CC[C@@]1(C(=O)OC)C=C[C@@H](C)[C@H](c2ccccc2Br)N1C(=O)C(F)(F)F, CCN1C(N(C)CCOC)=NC(c2cccc(F)c2)C(C(=O)OC)=C1C (stereo not given), CC1(OC(=O)c2ccc(Cl)nc2)C(=O)C=C2C=C(c3ccsc3)OC=C2C1=O (stereo not given), COc1cc2c(c(OC)c1OC)[C@@]1(c3ccccc3)CCCC[C@H]1[C@@H]2NC(=O)C(F)(F)F, CC(=O)O[C@@H]1C(CO[Si](C)(C)C(C)(C)C)=C(Br)C(=O)[C@@H]2O[C@]12C, C#CCCCON=C1C[C@@H](O)[C@H](O)[C@H]2[C@@H]3C(=O)N(Cc4ccc5c(c4)OCO5)C(=O)[C@@H]3CC[C@@H]12, O=C1C2=C(C(=O)c3ccccc31)[C@H]1O[C@](c3ccsc3)(Cc3c1ccc1ccccc31)O2, Cc1ccc2[nH]c3nc(CCCn4ccnc4-c4ccccc4)nnc3c2c1, CC12C=C(C=Cc3ccccc3)C(C)(C1)C(c1ccccc1)CC2=O (stereo not given), COc1cccc([C@@H]2Oc3ccc(Br)cc3C(=O)[C@@H]2O)c1, CC1=C[C@@H](COCc2ccccc2)O[C@@]2(C1)C(=O)Nc1cccc(Br)c12, COc1ccc(-c2nc3c(c4c2C[C@H](c2ccccc2)OC4)CN(C(=O)Nc2cccc(C#N)c2)CC3)c(C)c1, COC(=O)NC(c1ccccc1)c1c[nH]c2ccc(OC)cc12 (stereo not given), C=C(C)C[C@@]1(c2ccccc2)Oc2ccccc2C2=NCCN=C21, COC(=O)CCC(=O)OC1(C)C(=O)C=C2C=C(C3CC3)OC=C2C1=O (stereo not given), C[C@H]1C=CCC(=O)N[C@@H](c2ccc3ccccc3c2)[C@@H](C)C=CCC(=O)N[C@@H]1c1ccc2ccccc2c1, COC(=O)C1=C(C)N(CC2CC2)C(=O)NC1c1ccc(Br)cc1 (stereo not given), C[C@@H]1C=CCC(=O)N2[C@H](CC(=O)N[C@@H]1c1ccccc1)C[C@@H](C)[C@@H]2c1ccccc1, C[C@H]1CC[C@H]2C(=O)N(Cc3ccccc3)C[C@@H](O)CN2[C@H]1c1cccc(Br)c1, COc1ccc(N2C(=O)N3[C@H](c4ccccc4)[C@@H](C)C[C@H]4c5ccccc5C[C@]43C2=O)cc1, N#Cc1ccc2c(c1)C[C@]1(CCCCN3C(=O)c4ccccc4C3=O)Oc3cc(-c4ccccc4)oc(=O)c3[C@H]2O1, CCc1cc2c(nc1CC)CCN(CCC(C)=NO[C@@H]1O[C@H](COC(C)=O)[C@@H](OC(C)=O)[C@H](OC(C)=O)[C@@H]1OC(C)=O)C2, COC(=O)C1=C(C)N(CC2CC2)C(=O)NC1CCc1ccccc1 (stereo not given), CC(=O)OC[C@H]1O[C@H](CC=NO[C@@H](C)c2cn([C@H](CO)Cc3ccccc3)nn2)C=C[C@@H]1OC(C)=O, CC(CCN1CCCc2nc(C)c(C)cc21)=NOC[C@@H](O)COCc1ccco1, COC(=O)C1=C(C(=O)OC)[C@@H]2N(C)c3ccc(OC)cc3[C@@]23C[C@@H](C(=O)OC)N(C(=O)N2CCNC2=O)C3=N1, CC1=CC[C@@H](C)O[C@@]2(C1)C(=O)N(Cc1ccc(F)cc1)c1ccccc12, COc1ccc([C@]23Cc4ccccc4[C@H](O2)c2c(cc(-c4ccccc4)oc2=O)O3)cc1
